G9a inh = blocks human histone lysine methyltransferase G9a | hit rate 8.8% among 350,000 | G9a H3K9 monomethylation, AlphaScreen, 2 h | Potency, µM (highest dose often 102 µM), for inactives: top-dose activity, negative = inhibition, usual class: inhibitors | Q96KQ7; also: % is scaled to controls: 0 for no effect and ±100 for the full control effect; nearly all actives have a fitted effect of over 75% in size
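Chemiluminescent proximity detection of H3K9 monomethylation, read after 10 min bead incubation in the dark. Reaction: 20 nM G9a, 500 nM biotin-H3K9 peptide, 20 uM SAM cofactor, 2 h, room temperature, following 15 min enzyme-compound preincubation.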
PLK1 PBD inh = blocks phosphopeptide binding to human PLK1 polo-box domain; P53350; Plk1 PBD binding of FITC phosphopeptide, fluorescence polarization; Potency, µM, inactives show max response, negative = inhibition, actives largely listed as inhibitors; hit rate 2.8% among 360,000; AID 720504; also: series mostly up to about 57 µM; % is scaled to controls: 0 for no effect and ±100 for the full control effect; nearly all actives have a fitted effect of over 65% in size
JMJD2A Tudor = blocks the human JMJD2A Tudor domain | O75164 | AlphaScreen JMJD2A-Tudor / H3K4me3 peptide binding | Potency, µM (series often up to 114 µM), without a hit: at the highest dose activity change, negative = inhibition, most hits filed as inhibitors | hit rate 4.4% among 390,000 | AID 504339; also: % is scaled to controls: 0 for no effect and ±100 for the full control effect; nearly all actives have a fitted effect of over 50% in size
HP1b chromo inh = HP1-beta chromodomain-methylated histone interaction inhibition. P83916. AlphaScreen HP1-beta / biotin-H3K9me3 peptide binding. Potency, µM (series often up to 114 µM), inactives show top-dose activity change, negative = inhibition, actives largely listed as inhibitors. hit rate 0.56% among 390,000; also: nearly all actives have a fitted effect of over 70% in size
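Compound inhibition of the preformed complex between 50 nM HP1-beta and 50 nM biotinylated H3K9me3 peptide was read by AlphaScreen. Buffer was PBS pH 7.4 with 0.01% Tween-20. Incubations ran 30 min at room temperature, with 10 ug/mL donor/acceptor beads.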
BAZ2B inh = blocks human BAZ2B. Q9UIF8. AlphaScreen BAZ2B-H3K14Ac peptide displacement. Potency, µM (highest dose often 114 µM), without a hit: at the highest dose activity change, negative = inhibition, hits mostly inhibitors. hit rate 4.4% among 360,000. AID 504333; also: % is scaled to controls: 0 for no effect and ±100 for the full control effect; nearly all actives have a fitted effect of over 60% in size
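Protein-peptide AlphaScreen: BAZ2B 50 nM, b-H3K14Ac 50 nM, 1x PBS pH 7.4 + 0.01% Tween-20. Preincubation 30 min RT; cpd 30 min RT (top 110 uM); beads 20 min RT, light-protected.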
Sfp inh = blocks B. subtilis Sfp PPTase activity. Potency, µM, without a hit: largest response in the series, negative = inhibition, usual class: inhibitors. Biochemical Sfp PPTase activity, qHTS. Q9F4F7. hit rate 3.5% among 310,000. AID 1490;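 also: the enzyme is Sfp with the accession as filed and its product quenches rhodamine fluorescence; 0% = enzyme reaction without inhibitor and -100% = no enzyme wells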
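Buffer: 50 mM Hepes-Na pH 7.6, 10 mM MgCl2, 0.01% Nonidet P-40, 0.01% BSA. Enzyme 15 nM, pre-exposed to compound 15 min; substrates then added and fluorescence change tracked over 30 min.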
* marks the source's active call; other numbers are inactive results; [ ] = another dose, or the depositor's remark. In the library only some 12% were active in any assay of this set; here they are far more common. Calls follow the shape of the dose curve; as a rule, active = well fitted curve in the direction sought with a large enough effect; inconclusive = small, poorly fitted or top-dose-only effect, or another doubt; inactive = no such curve, though single readings can be large; an effect the other way counts as inactive or inconclusive. Potency is read from the fitted curve at half-maximal effect.

O=C(N/N=C(\Cc1ncc[nH]1)c1ccccc1)c1cccnc1 was read as G9a inh -11%, PLK1 PBD inh -14%, JMJD2A Tudor 50µM*, HP1b chromo inh 24%, BAZ2B inh 14µM* and Sfp inh 1%.
NC(=O)C[C@@H]1NC(=O)c2cc([N+](=O)[O-])cc(F)c2NCCCC[C@@H](C(N)=O)NC(=O)[C@H](CO)NC1=O was read as G9a inh 50µM*, BAZ2B inh inconclusive and Sfp inh 3%.
`COc1ccc(OC)c(CN2CCSCC2)c1` gave G9a inh 11µM*, PLK1 PBD inh 2%, JMJD2A Tudor 1.8µM*, HP1b chromo inh inconclusive, BAZ2B inh inconclusive and Sfp inh -1%.
For O=c1c(/C=N/OCc2ccc(Cl)cc2Cl)c[nH]n1-c1cccc(Cl)n1 the results were G9a inh 3%, PLK1 PBD inh -18%, JMJD2A Tudor -30%, HP1b chromo inh 15%, BAZ2B inh -5% and Sfp inh 2%.
COc1cccc(NC(=O)c2cn(C)c(=O)c3cc(OC)c(OC)cc23)c1 was read as G9a inh 75%[59 µM], PLK1 PBD inh 3µM*, JMJD2A Tudor inconclusive, HP1b chromo inh -15%, BAZ2B inh -5% and Sfp inh 26%.
CCn1c(=O)c(C(=O)NCc2cccnc2)c(O)c2ccccc21 was read as G9a inh 6%[59 µM], PLK1 PBD inh 4%, JMJD2A Tudor 40µM*, HP1b chromo inh 18%, BAZ2B inh 29% and Sfp inh 8%.
Screening CCCCC(=O)N1CCN(c2nc(-c3ccc(F)cc3)cs2)CC1 returned PLK1 PBD inh -7%, JMJD2A Tudor -6%, HP1b chromo inh 16%, BAZ2B inh -2% and Sfp inh 2%.
`COc1ccc(CN(C)C(=O)c2ccccc2Sc2ccccc2C#N)c(OC)c1` gave G9a inh 61%, PLK1 PBD inh -9%, JMJD2A Tudor -7%, HP1b chromo inh 25%, BAZ2B inh -11% and Sfp inh 15%.
For Cc1ccc(S(=O)(=O)N2CCCCC2)cc1C(=O)N1CCCCCC1 the results were G9a inh 25%[59 µM], PLK1 PBD inh 0%, JMJD2A Tudor -8%, HP1b chromo inh 12% and BAZ2B inh -3%.
Screening CC(=O)NCCc1nc2ccccc2[nH]1 returned G9a inh -12%[59 µM], PLK1 PBD inh -3%, JMJD2A Tudor 1%, HP1b chromo inh 46%, BAZ2B inh -3% and Sfp inh 12%.
For CCCC[C@@H]1CCCO[C@@](C(=O)NCCOC)(C(F)(F)F)C1 the results were JMJD2A Tudor -14%, HP1b chromo inh 26% and Sfp inh 5%.
`S=c1[nH]nc(-c2ccco2)n1/N=C/c1ccc(Cl)cc1` gave G9a inh 1.3µM*, PLK1 PBD inh inconclusive, JMJD2A Tudor 40µM*, HP1b chromo inh inconclusive, BAZ2B inh inconclusive and Sfp inh -20%.
`CCN1CCCC1CNC(=O)c1cc2c(-c3ccc(Cl)cc3)nn(C)c2s1` (stereo not given) gave G9a inh 79µM*, PLK1 PBD inh -4%, JMJD2A Tudor -34%, HP1b chromo inh 4%, BAZ2B inh -27% and Sfp inh 6%.
Screening CCOC(=O)C1CCCN(C(=O)CN2C(=O)COc3ccc(C(C)(C)C)cc32)C1 (stereo not given) returned G9a inh -2%, PLK1 PBD inh -8%, JMJD2A Tudor -9%, HP1b chromo inh 18%, BAZ2B inh 4% and Sfp inh 2%.
CCOC(=O)c1scc(-c2ccc(C)cc2)c1S(=O)(=O)Nc1cc(OC)ccc1OC was read as G9a inh inconclusive, JMJD2A Tudor inconclusive, HP1b chromo inh -22% and BAZ2B inh inconclusive.
CN1CCN(C(=O)c2cc([N+](=O)[O-])ccc2Cl)CC1 was read as G9a inh 50µM*, PLK1 PBD inh 6%, JMJD2A Tudor -16%, HP1b chromo inh 38%, BAZ2B inh -1% and Sfp inh 7%.
Screening CS(=O)(=O)N1CCC2(CCCN(c3ccncc3)C2)CC1 returned G9a inh -1%[12.7 µM] and Sfp inh 5%.
For CC(C)(C)CN1CCNC(=O)C1CC(=O)NCCc1ccccc1F (stereo not given) the results were PLK1 PBD inh -9%, JMJD2A Tudor -8%, HP1b chromo inh 33%, BAZ2B inh inconclusive and Sfp inh -6%.
Screening COc1ccc(NC(=O)C(=O)NCc2ccco2)c(OC)c1 returned G9a inh -5%[59 µM], JMJD2A Tudor -5%, HP1b chromo inh 35% and BAZ2B inh 7%.
For O=S(=O)(c1cccc(-c2cn3cccnc3n2)c1)N1CCOCC1 the results were G9a inh 35µM*, PLK1 PBD inh inconclusive, JMJD2A Tudor -6%, HP1b chromo inh 32%, BAZ2B inh -2% and Sfp inh -4%.
For COC(=O)c1ccc(S(N)(=O)=O)o1 the results were G9a inh 20%[59 µM], PLK1 PBD inh -9%, JMJD2A Tudor 0%, HP1b chromo inh 30%, BAZ2B inh -1% and Sfp inh 7%.
Screening CC(C)Sc1nc(N)c2c3c(sc2n1)CN(C)CC3 returned G9a inh 3.2µM*, PLK1 PBD inh 27µM*, JMJD2A Tudor -17%, HP1b chromo inh 32%, BAZ2B inh 6% and Sfp inh 5%.
Cc1[nH]c2ccccc2c1/C=N/NC(=O)CNC(=O)Cc1ccccc1 was read as G9a inh 71µM*, PLK1 PBD inh -15%, JMJD2A Tudor -25%, HP1b chromo inh 32%, BAZ2B inh inconclusive and Sfp inh 10%.
FC(F)(F)c1ccccc1NC(=S)Nc1ccccc1 was read as G9a inh 50µM*, PLK1 PBD inh -20%, JMJD2A Tudor -1%, HP1b chromo inh 38%, BAZ2B inh -2% and Sfp inh -24%.
Screening CCOC(=O)CSc1nc(-c2ccc(Cl)cc2)cc(C(F)(F)F)c1C#N returned G9a inh 27%[59 µM], JMJD2A Tudor 62%, HP1b chromo inh 86% and BAZ2B inh 16%.
`COc1c(OC(C)=O)c(=O)n2c3ccccc3c3ccnc1c32` gave G9a inh 21%[12.7 µM], PLK1 PBD inh 24µM*, JMJD2A Tudor -14%, HP1b chromo inh 22% and BAZ2B inh 5%.

High-throughput results deposited in PubChem BioAssay by National Center for Advancing Translational Sciences (NCATS).
